# Inconclusive results are not listed. The source made the active and inactive calls. The calls were made as follows: active = hit-call score of the fitted dose curve at least 0.9, where 1 is the maximum; inconclusive = response in the unintended direction; inactive = score below 0.9.
# Target: Estrogen receptor (Homo sapiens) + Estrogen receptor beta (Homo sapiens) (UniProt P03372+Q92731)
# Assay: OT_ER_ERaERb_1440: Odyssey Thera (OT) 24-hour HEK293T Protein-Complementation Assay for Estrogen Receptor-alpha/-beta Homodimer (AID 2283356);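 also: hits raise reporter fluorescence and both agonists and antagonists give an increase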
# Procedure, shortened: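 Fragment complementation between ER alpha (310-547) and ER beta (263-489) ligand-binding domains in HEK293T cells; signal read 24 h post-dosing by laser scanning cytometer. Gain of fluorescence relative to DMSO fitted.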
# Sequence of Estrogen receptor (Homo sapiens) + Estrogen receptor beta (Homo sapiens) (P03372 whole entry, looked up): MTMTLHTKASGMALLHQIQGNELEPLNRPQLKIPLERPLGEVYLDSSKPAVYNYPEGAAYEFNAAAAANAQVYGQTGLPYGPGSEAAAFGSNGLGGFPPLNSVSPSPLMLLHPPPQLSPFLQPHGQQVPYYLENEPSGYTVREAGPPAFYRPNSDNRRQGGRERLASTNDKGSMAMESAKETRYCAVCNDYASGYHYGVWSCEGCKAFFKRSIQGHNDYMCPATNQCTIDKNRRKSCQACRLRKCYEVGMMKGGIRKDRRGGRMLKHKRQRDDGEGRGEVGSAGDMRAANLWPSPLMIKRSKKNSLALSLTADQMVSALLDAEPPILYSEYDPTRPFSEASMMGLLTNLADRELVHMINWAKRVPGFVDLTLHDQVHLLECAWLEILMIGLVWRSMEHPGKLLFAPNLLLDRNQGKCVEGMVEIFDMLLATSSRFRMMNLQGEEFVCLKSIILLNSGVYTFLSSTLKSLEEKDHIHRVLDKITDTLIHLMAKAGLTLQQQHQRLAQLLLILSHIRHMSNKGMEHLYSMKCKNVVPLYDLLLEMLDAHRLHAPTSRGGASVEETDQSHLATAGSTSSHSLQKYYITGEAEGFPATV
# Sequence of Estrogen receptor (Homo sapiens) + Estrogen receptor beta (Homo sapiens) (Q92731 whole entry, looked up): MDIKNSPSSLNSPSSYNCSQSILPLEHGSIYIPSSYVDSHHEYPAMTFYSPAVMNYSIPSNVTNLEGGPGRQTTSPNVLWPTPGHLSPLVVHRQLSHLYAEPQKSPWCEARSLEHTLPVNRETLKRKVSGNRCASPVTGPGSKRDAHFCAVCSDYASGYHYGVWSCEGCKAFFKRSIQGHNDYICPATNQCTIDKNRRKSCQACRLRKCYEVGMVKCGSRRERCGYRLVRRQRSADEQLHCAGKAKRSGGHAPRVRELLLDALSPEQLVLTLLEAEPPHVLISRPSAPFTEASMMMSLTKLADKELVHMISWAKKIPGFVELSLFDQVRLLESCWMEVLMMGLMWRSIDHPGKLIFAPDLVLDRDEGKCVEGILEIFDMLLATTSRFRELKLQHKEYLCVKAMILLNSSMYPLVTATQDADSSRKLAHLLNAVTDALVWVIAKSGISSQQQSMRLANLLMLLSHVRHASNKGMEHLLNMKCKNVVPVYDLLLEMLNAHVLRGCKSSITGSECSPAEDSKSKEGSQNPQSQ
Compound,outcome,AC50
C=CCCCCCCCCC(=O)OCC,inactive,
CCCCCC1CCC(=O)O1 (stereo not given),inactive,
C=CC(C)CCCC(C)(C)O (stereo not given),inactive,
CC12CCC(C1)C(C)(C)C2O (stereo not given),inactive,
c1ccc2scnc2c1,inactive,
COc1ccc2[nH]cc(CCNC(C)=O)c2c1,inactive,
CCCCCCCCOS(=O)(=O)O,inactive,
CC(O)CN (stereo not given),inactive,
CC(C)(C)c1ccc(S)cc1,inactive,
CN(C)C(=O)Nc1ccccc1,inactive,
NC(=O)c1cccnc1,inactive,
[Na+],inactive,
CCCc1ccc(N)cc1,inactive,
CCCCCCCCCO,inactive,
CC(=O)OC(C)(C)C,inactive,
O=C(OCc1ccccc1)c1ccccc1O,,44.5 µM (active)
CCCC(O)C(CC)CO (stereo not given),inactive,
CCCCOCCOCCOCCO,inactive,
CCOCC(C)O (stereo not given),inactive,
CCC(C)C1CCCCC1=O (stereo not given),inactive,
CCCC[N+](C)(CCCC)CCCC,inactive,
CC(C)N(c1ccccc1)C(C)C,inactive,
CC(C)(C)C1CCC(O)CC1 (stereo not given),inactive,
CCCCC/C=C\C=C\C(=O)OCC,inactive,
CCCc1ccc(O)cc1,,43 µM (active)
CCCCCCCCCCCCS,inactive,
CCC(C)COC(=O)CC(C)C (stereo not given),inactive,
c1ccc(OCCOc2ccccc2)cc1,inactive,
CC(=O)OC/C=C(C)/C=C/C=C(C)/C=C/C1=C(C)CCCC1(C)C,inactive,
CCCCOCCOCCO,inactive,

# From PubChem BioAssay (EPA / NIEHS)
